Assay results: publication PMC4336329 (PLoS ONE, 2015)
Out of some 310,000 compounds screened, about 14,000 (4.5%) showed an effect of 50% or more. Effects have a minus sign here. The sample holds strong results, similar compounds and a random draw of the others, so the mix is not that of the screen.

Target: human ether-à-go-go-related gene (hERG) potassium channel (human, UniProt Q12809)
Assay: primary screen, population patch clamp on CHO cells stably expressing hERG; higher = less effect of the substance
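Also: peak tail current of the secondary pulse compared with the same well before compound.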

Sequence of human ether-à-go-go-related gene (hERG) potassium channel (Q12809 whole entry, looked up): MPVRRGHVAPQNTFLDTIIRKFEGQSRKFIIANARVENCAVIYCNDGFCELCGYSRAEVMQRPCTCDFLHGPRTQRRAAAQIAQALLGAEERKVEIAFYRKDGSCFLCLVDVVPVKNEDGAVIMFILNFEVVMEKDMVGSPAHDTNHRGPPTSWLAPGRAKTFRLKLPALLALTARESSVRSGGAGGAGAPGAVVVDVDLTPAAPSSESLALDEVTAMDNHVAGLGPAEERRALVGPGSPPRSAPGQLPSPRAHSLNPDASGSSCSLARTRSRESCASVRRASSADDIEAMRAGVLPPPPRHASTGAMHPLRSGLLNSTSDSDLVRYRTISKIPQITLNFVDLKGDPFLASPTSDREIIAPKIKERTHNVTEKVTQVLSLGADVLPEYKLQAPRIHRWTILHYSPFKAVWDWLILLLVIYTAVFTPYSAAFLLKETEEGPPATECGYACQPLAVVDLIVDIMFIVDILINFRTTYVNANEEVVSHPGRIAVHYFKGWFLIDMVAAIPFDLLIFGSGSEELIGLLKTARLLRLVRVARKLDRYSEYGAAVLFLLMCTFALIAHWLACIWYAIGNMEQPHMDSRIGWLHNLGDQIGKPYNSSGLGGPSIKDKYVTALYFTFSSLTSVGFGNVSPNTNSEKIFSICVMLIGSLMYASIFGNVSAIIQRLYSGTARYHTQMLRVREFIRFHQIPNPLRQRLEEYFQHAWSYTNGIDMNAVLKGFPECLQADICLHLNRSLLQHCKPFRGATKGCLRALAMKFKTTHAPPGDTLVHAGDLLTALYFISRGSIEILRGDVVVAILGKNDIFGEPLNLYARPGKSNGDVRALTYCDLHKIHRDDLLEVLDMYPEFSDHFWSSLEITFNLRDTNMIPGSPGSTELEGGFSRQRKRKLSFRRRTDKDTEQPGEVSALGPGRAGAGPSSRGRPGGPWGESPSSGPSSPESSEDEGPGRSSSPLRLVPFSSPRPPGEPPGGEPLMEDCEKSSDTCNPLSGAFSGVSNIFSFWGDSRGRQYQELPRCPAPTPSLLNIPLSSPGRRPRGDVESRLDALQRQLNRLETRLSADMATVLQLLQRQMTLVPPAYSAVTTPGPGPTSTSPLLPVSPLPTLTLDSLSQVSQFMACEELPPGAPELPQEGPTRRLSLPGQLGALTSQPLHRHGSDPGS

Row | SMILES | hERG current change (%, negative = inhibition) at 10uM [%]
1 | Fc1ccc(CNC2CCN(Cc3ccccc3)CC2)cc1 | -65.3
2 | COc1cc(CNCc2cccs2)ccc1OCc1ccccc1.Cl | -31.8
3 | O=c1c2c(-c3ccccc3)csc2nc2n1CCC2 | 14.5
4 | COc1ccccc1NC(=O)CN1CCC(n2nnc3cc(F)ccc32)CC1 | -55.4
5 | Cc1ccsc1C(=O)C1CCCN(Cc2cnc(N)nc2)C1 (stereo not drawn) | -4.85
6 | O=C(CSc1nc2ccccc2s1)N1CCN(C(=O)c2ccco2)CC1 | -41.3
7 | COCCNC(=S)N1CCC(c2nc(-c3ccc(F)cc3)no2)CC1 | -18.9
8 | Cc1nc(N2CCN(C(=O)c3ccco3)CC2)c2c3c(sc2n1)CCC3 | -54.8
9 | Cc1ccc(N2CC(NC(=O)N3CCN(C(=O)c4ccco4)CC3)CC2=O)cc1 (stereo not drawn) | -52.6
10 | O=C(Nc1scc(-c2ccccc2)c1C(=O)O)c1ccco1 | -0.991
11 | CCN1CCCC1CNC(=O)C(=O)NC(C)c1ccccc1 (stereo not drawn) | 13
12 | O=C(NC1CCCCC1)N1CCN(C(=O)c2ccco2)CC1 | -6.24
13 | COc1ccc(C(CNC(=O)COc2cc(C)ccc2Cl)N2CCCCC2)cc1 (stereo not drawn) | 1.57
14 | Cc1ccccc1-c1nc(CN2CCC(C(=O)NCCCN3CCOCC3)CC2)c(C)o1 | -10.8
15 | Cc1ccc(-n2c(CSc3nc(C)cc(C)n3)nnc2SCC(=O)NCc2ccco2)cc1 | -38.7
16 | CN1CCN(Cc2nc(Cc3cccc(F)c3)no2)CC1c1ccccc1 (stereo not drawn) | -18.2
17 | Cc1cccc(Oc2ccccc2NC(=O)CN2C(=O)NC3(CCCC3)C2=O)c1 | -6.76
18 | CCNCc1ccccc1OCc1ccccc1.Cl | -3.77
19 | O=C(C1CC(=O)N(c2ccccc2)C1)N1CCC(c2nc3ccccc3[nH]2)CC1 (stereo not drawn) | 9.08
20 | O=C(C[n+]1ccccc1)c1ccc(-c2ccccc2)cc1.[Br-] | -21.4

Row | SMILES | hERG current change (%, negative = inhibition) at 10uM [%]
21 | O=C(Nc1nccs1)C1CCCCN1S(=O)(=O)c1ccccc1 (stereo not drawn) | 4.8
22 | CCN(CC)CCN1C(=O)C(=O)/C(=C(/O)c2c(C)[nH]c(C(=O)OC)c2C)C1c1ccccc1OC (stereo not drawn) | 20.8
23 | CCCOc1ccc(C(=O)N2CCN(c3ccc(NC(=O)CC)cc3Cl)CC2)cc1 | -77
24 | Nc1c(Cl)c(Cl)nc(C(=O)OCC(=O)NC2CCCCC2)c1Cl | -58.2
25 | COCCCNC(=O)c1c(N)n(Cc2ccco2)c2nc3ccccc3nc12 | -2.08
26 | Cc1ccc(S(=O)(=O)N2CCCCC2)cc1NC(=O)CSc1nncn1-c1ccccc1 | -35.2
27 | O=C(NCc1ccco1)c1ccc2c(=O)n(Cc3ccco3)c(SCC(=O)N3CCCC3)nc2c1 | -76.4
28 | CCN(CC)S(=O)(=O)c1ccc(S(=O)(=O)N2CCN(C(=O)c3ccco3)CC2)cc1 | 4.56
29 | CCOc1ccc(N2C(=O)CC(N)C2=O)cc1 (stereo not drawn) | 1.65
30 | O=C1COc2ccc(S(=O)(=O)CCC(=O)N3CCN(c4cccc(Cl)c4)CC3)cc2N1 | -58.4
31 | CCOc1ccc(OCC)c(NC(=O)C2CCN(S(=O)(=O)c3c(C)[nH]c(=O)[nH]c3=O)CC2)c1 | 7.51
32 | CC(C)(C)c1ccc(C(=O)Nc2cccnc2)cc1 | -18.7
33 | COCCCN=Cc1c(C)[nH]n(-c2ccc(Br)c(C)c2)c1=O | -9.32
34 | COC(=O)C1=C(C)N(Cc2cccnc2)C(=O)/C1=C\c1cccs1 | -89
35 | CC(C)Cn1c(-c2ccco2)csc1=Nc1cccnc1 | 8.45
36 | Cc1[nH]c2ccc(OC(F)(F)F)cc2c1CCNCc1ccc(Cl)cc1.O=C(O)C(=O)O | -34.5
37 | O=C(NCC(O)c1ccccc1)c1ccc(Cl)c(S(=O)(=O)N2CCCC2)c1 (stereo not drawn) | -0.367
38 | Cc1ccc(C)c(N2CCN(CC(=O)Nc3ccc4[nH]c(=O)[nH]c4c3)CC2)c1 | -3.56
39 | Cc1nc2cc(NC(=O)COc3ccccc3C#N)ccc2n1-c1ccccc1 | -4.85
40 | Cc1oc(-c2ccc(Cl)cc2)nc1CN1CCC(C(=O)N2CCc3ccccc3C2)CC1 | -74

Row | SMILES | hERG current change (%, negative = inhibition) at 10uM [%]
41 | CCN(CC)CCN(C(=O)c1cc2ccccc2cc1OC)c1nc2ccc(F)cc2s1.Cl | -11.8
42 | O=C(CCCN1C(=O)/C(=C\c2cccs2)SC1=S)Nc1cccc(C(=O)O)c1 | 9.57
43 | COC(=O)c1ccc(/C=C/c2c(-c3ccc(OC)cc3)oc3ccc(N4CCOCC4)cc23)cc1 | 25.7
44 | CCN1C(=O)CC(N2CCN(c3cccc(OC)c3)CC2)C1=O (stereo not drawn) | 14.1
45 | COCCN(C(=O)CCC(=O)Nc1nccs1)C(C(=O)NC(C)(C)C)c1ccc(C)cc1 (stereo not drawn) | 5.03
46 | CCOc1ccc(C(CC(=O)O)NC(=O)C23CC4CC(CC(C4)C2)C3)cc1OC (stereo not drawn) | 30.2
47 | Cc1onc(-c2ccccc2Cl)c1C(=O)Nc1ccc(-c2nnc3n2CCCCC3)cc1 | -4.31
48 | COc1cc(CCC(=O)Nc2nccs2)cc(OC)c1OC | 3.1
49 | CN(C)c1cccc(C(=O)Nc2ccc(N3CCOCC3)cc2)c1 | 2.06
50 | CCOC(=O)c1cc(-c2ccc3c(c2)OCCO3)n[nH]1 | 20.3
51 | Cc1ccc2c(c1)nnn2C1CCN(CC(=O)NCc2ccccc2F)CC1 | -59.9
52 | O=C(OCc1nnc(-c2ccccc2)o1)c1cc2ccccc2cc1O | 8.95
53 | COc1ccc(N2CCN(C(=O)COC(=O)Cc3c(F)cccc3Cl)CC2)cc1 | -79
54 | C[C@H]1CN=C2N(CCNC(=O)CCC3CCCCC3)[C@H](Cc3ccc(O)cc3)CN21 | 9.65
55 | CCCCN(C(=O)c1cc2c(s1)CCC2)c1c(N)n(CCCC)c(=O)[nH]c1=O | -0.537
56 | N#Cc1c(NCCCO)nc(NCc2ccccc2)c2c1CCN(Cc1ccccc1)C2 | -43.4
57 | CCCCc1ncc(CN2CCN(Cc3ccc(C)cc3)C(CCO)C2)[nH]1 (stereo not drawn) | -57.9
58 | Cc1cccn(Cc2c(Cl)cccc2Cl)c1=O | -9.53
59 | CCN(C(=O)C1CCN(c2nc(-c3ccc(OC)cc3)no2)CC1)c1ccccc1 | -24.7
60 | COc1ccc(OCc2cc(C(=O)N3CCC(OC)CC3)no2)c2ccccc12 | 14.4
